An excerpt weighted towards active compounds, which were near 3.3% of everything screened.
Fh CTSL1 inh: Fasciola hepatica cathepsin L1 inhibitors, primary screen, counter-screen for PFM18AAP inhibitor project, biochemical, QFRET, fluorogenic peptide substrate; recombinant F. hepatica cathepsin L1, Z-Leu-Arg-MCA fluorescence; inhibition, % at 5.96 µM; 300,000 compounds, 0.49% hits; AID 1906, 2009;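 active means inhibition above the mean of all tested compounds plus 3 SD, set per screening campaign, cut at about 17% in these data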;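 further: 0% = plate median of test compound wells and 100% = 1 µM Z-Phe-Ala-diazomethylketone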
NRP1-CendR mod: modulators of CendR peptide binding to NRP-1, primary screen, biochemical, fluorescence polarization, uHTS; Neuropilin-1 (Homo sapiens), O14786; FAM-RPARPAR peptide binding to NRP-1; inhibition, % at 25 µM; 360,000 compounds, 0.85% hits;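 active means inhibition or corrected inhibition above about 18%, plus a signal ratio from 0.5 to 1.5, limit read from the data, passing the limit was not always enough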
HNF4A DNA FP: change in binding of human HNF4A to DNA, primary screen, biochemical, fluorescence polarization, FITC-DNA. activity change, % at 10 µM. 360,000 compounds, 0.3% hits. 1 h. Hepatocyte nuclear factor 4-alpha (Homo sapiens), P41235. AID 1224865, 2016; in the data active means activity change above about 30%, passing the limit was not always enough
TPT1 inhibitor: Candida albicans TPT1 enzyme inhibitors, primary screen, biochemical, fluorescence polarization | inhibition, % at 5 µM | AID 1962, 2009 | recombinant caTPT1, FP RNA substrate dephosphorylation | 300,000 compounds, 0.81% hits;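 active means inhibition above the mean of all tested compounds plus 3 SD, set per screening campaign, cut at about 24% in these data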;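 further: plate controls were DMSO alone for no effect and ferristatin control at 100 nM for full effect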
Rpn11 inh: Rpn11 (PSMD14) deubiquitinase inhibitors, primary screen, biochemical, fluorescence polarization, uHTS | human 26S proteasome, Ub4-pepOG fluorescence polarization; 20S core pre-blocked with epoxomicin | 360,000 compounds, 0.59% hits | inhibition, % at 20 µM | 26S proteasome non-ATPase regulatory subunit 14 (Homo sapiens), O00487 | AID 588493, 2011;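 active means inhibition at 20 µM, scaled to each plate's controls, above about 33%, limit read from the data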
Target sequence (O00487 whole entry, looked up): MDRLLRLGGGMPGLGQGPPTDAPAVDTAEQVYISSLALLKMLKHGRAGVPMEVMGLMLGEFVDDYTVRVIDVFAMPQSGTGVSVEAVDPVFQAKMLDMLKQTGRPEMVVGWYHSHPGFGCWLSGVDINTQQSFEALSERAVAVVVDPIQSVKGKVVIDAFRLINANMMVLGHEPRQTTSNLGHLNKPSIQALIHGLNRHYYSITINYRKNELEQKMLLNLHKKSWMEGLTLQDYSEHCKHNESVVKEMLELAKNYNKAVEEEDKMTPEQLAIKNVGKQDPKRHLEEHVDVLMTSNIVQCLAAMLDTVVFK
PHOSPHO1 block: PubChem AID 1565; Phosphoethanolamine/phosphocholine phosphatase (Homo sapiens), Q8TCT1; recombinant PHOSPHO1, absorbance phosphatase assay; inhibition, % at 13.3 µM; 290,000 compounds, 1.1% hits; in the data active means inhibition above about 60%
Target sequence (Q8TCT1 whole entry, looked up): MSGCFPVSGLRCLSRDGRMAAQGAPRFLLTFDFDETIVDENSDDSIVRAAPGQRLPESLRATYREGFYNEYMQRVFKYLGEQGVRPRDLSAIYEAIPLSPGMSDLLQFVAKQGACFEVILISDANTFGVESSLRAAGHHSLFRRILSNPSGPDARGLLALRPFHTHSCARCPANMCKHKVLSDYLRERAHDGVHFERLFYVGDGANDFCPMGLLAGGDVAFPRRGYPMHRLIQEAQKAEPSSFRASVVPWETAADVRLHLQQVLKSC
An asterisk follows results filed as active; nt = no result given.

SMILES	Fh CTSL1 inh	NRP1-CendR mod	HNF4A DNA FP	TPT1 inhibitor	Rpn11 inh	PHOSPHO1 block
NC(=O)C(c1ccccc1)c1ccc(C(=O)c2ccccc2)cc1 (centres undefined)	-4	10	1	-3	-3	52
COc1ccc(OC)c(Nc2cc3ccccc3c(=O)[nH]2)c1	70*	-17	7	9	-15	nt
CC(=O)Nc1nnc([N+](=O)[O-])s1	nt	5	4	nt	1	nt
Cn1c(SCC(=O)N2CCOCC2)nnc1-c1cccc(NC(=O)c2ccccc2)c1	5	8	1	2	-4	92*
CCCN(C(=O)COC(=O)COc1c(C)cccc1C)c1c(N)n(Cc2ccccc2)c(=O)[nH]c1=O	-22	-19	1	-2	1	nt
O=C(Nc1cccs1)Nc1ccccc1Cl	8	-3	3	-2	10	45
COc1ccc(CCNC(=O)C2CCN(S(=O)(=O)N3CCOCC3)CC2)cc1OC	-5	10	-2	2	-1	21
NC(=O)c1c(N)sc2c1CCCCC2	-5	-7	3	1	7	97*
CCCNC(=O)Cn1c(=O)/c(=C/c2ccc(-c3cccc([N+](=O)[O-])c3)o2)s/c1=C\C(=O)C(C)(C)C	nt	142	-49	nt	-70	nt
CC(C)Cc1ccc(C(C)C(=O)Nc2cccnc2)cc1 (centres undefined)	-2	7	4	-3	-16	36
COc1cc(C(=O)Nc2ccc(C)cn2)c([N+](=O)[O-])cc1OC	0	4	2	2	-3	-3
Cc1nc2ccccc2c(=O)n1/N=C/c1ccc(O)c(O)c1O	-2	-58	-29	-5	38	32
COc1ccc(C(=O)NC(=S)NNC(=O)Cc2cccs2)cc1	6	8	0	-1	-3	100*
CSc1ccc(C2C(C#N)=C(N)Oc3c2ccc(=O)c2c(C)oc(C)c32)cc1 (centres undefined)	4	-187	31	40*	nt	14
COc1cc(OC)c(NC2=CC(=O)C(=O)c3ccccc32)cc1Cl	23*	14	3	-3	-16	18
CC(C)Cc1ccc(C(C)C(=O)Nc2ccc(O)cc2)cc1 (centres undefined)	2	38*	-5	-1	2	28
OC(CN1c2ccccc2Sc2ccccc21)Cn1nnc2ccccc21 (centres undefined)	17*	-4	2	0	-2	-7
COc1ccc(S(=O)(=O)Nc2cccc3c2O[C@H](CN(C)S(=O)(=O)c2cn(C)cn2)[C@@H](C)CN([C@H](C)CO)C3=O)cc1	nt	26*	1	nt	1	nt
CCn1c(N2CCN(CC(=O)c3c[nH]c4ccccc34)CC2)nc2c1c(=O)[nH]c(=O)n2C	-1	-13	8	4	5	74*
COc1ccc(NS(=O)(=O)c2cc(-c3cnc(C4CC4)o3)ccc2C)cc1	0	0	2	0	2	-26
O=C1N=C(N2C=CC(=C3C=CNC=C3)C=C2)/C(=C/N=NC(=O)c2ccccc2O)S1	6	41*	-36	-29	-75	13
CCn1cc(CN2CCc3c([nH]c4ccccc34)C2c2cccc(O)c2)c(C)n1 (centres undefined)	-1	-14	-3	-3	-3	64*
CCN(CC)CCCN1C=C2C(=O)C(C)(OC(=O)C3CCCC3)C(=O)C(c3ccccc3)=C2C=C1CCCC(=O)OC (centres undefined)	-1	36*	-11	-1	-20	18
CCn1c(C)nc2cc(C#N)ccc21	-1	-6	3	1	9	-83
Brc1ccc(C2=Nn3c(nnc3-c3n[nH]c4c3CCC4)SC2)cc1	-1	-2	0	1	3	11
SMILES	Fh CTSL1 inh	NRP1-CendR mod	HNF4A DNA FP	TPT1 inhibitor	Rpn11 inh	PHOSPHO1 block
CCCNC(=O)CN(CCc1ccccc1)S(C)(=O)=O	1	-19	0	1	-3	-1
COc1ccc(-c2noc(CN(C(=O)C(C)(C)C)C(C)C)n2)cc1	0	5	1	3	0	22
N#C/C(=C\c1cc2ccccc2nc1N1CCCCC1)C(N)=O	0	-34	1	8	7	-10
CCOc1ncccc1C(=O)NCC1COc2ccccc2O1 (centres undefined)	-7	-8	5	-1	-2	-33
CCOC(=O)c1cc(NC(=O)c2ccc(Cl)cc2)c(=O)n2c1oc1ccc(Cl)cc12	-1	-9	6	-2	28	-3
CCCCN1/C(=C/c2ccc3ccccc3[n+]2CC)Sc2ccccc21	nt	-156	35	nt	21	-68
CC(=O)Nc1ccc(-c2nnn(CC(=O)Nc3ccc4c(c3)OCO4)n2)cc1Cl	-2	-1	-1	-3	-4	10
O=C(Nc1cc(F)ccc1F)C1CCN(S(=O)(=O)c2cccc3nonc23)CC1	-2	-11	6	-3	16	28
O=C(Cc1cccs1)N(Cc1ccco1)C1(C(=O)NC2CCCCC2)CCCCC1	-3	12	5	-2	1	19
O=C(c1ccco1)[C@@H]1[C@@H]2C(=O)N(c3ccccc3)C(=O)[C@@H]2C2c3ccccc3C=CN21 (some centres undefined)	28*	7	-17	-25	-41	84*
CC(Sc1ccc2ccccc2c1)C(=O)NC(N)=O (centres undefined)	-6	6	0	-1	-16	23
COc1ccc(CCC(=O)N2CCN(S(=O)(=O)c3ccc(OC(F)(F)F)cc3)CC2)cc1	nt	-2	-3	nt	5	nt
O=C1c2ccccc2C(=O)N1CCSc1n[nH]c(=S)s1	1	-13	0	1	-1	99*
COc1cc2cc(Oc3ccc4ccc(=O)oc4c3)c(=O)oc2cc1OC(=O)/C=C/c1ccccc1	-2	27*	-2	-4	0	0
COc1ccc(S(=O)(=O)N2N=C(c3ccc(NS(C)(=O)=O)cc3)CC2c2ccco2)cc1 (centres undefined)	2	-42	16	7	20	-7
CCOC(=O)C1(Cc2cccc(Cl)c2)CCCN(C(=O)c2ccoc2C)C1 (centres undefined)	nt	-4	2	nt	-15	61*
COc1cc(CNn2c(C)n[nH]c2=S)cc(Cl)c1OCc1ccc(F)cc1	1	-1	-3	-5	6	90*
CCC1=C(OC(=O)N(CC)CC)N2C(=O)OC(=NCCOC)[C@]2(Cc2ccccc2)[C@H]2C1=CC[C@H]1C(=O)N(C)C(=O)[C@H]12	-3	24*	3	-1	-7	13
Cc1ccc2c(c1)c1nc3ccccc3nc1n2C	3	16	-5	-7	-29	14
Cc1ccc(Cn2c(SCC(=O)Nc3cc(C)on3)nc3ccccc3c2=O)cc1	3	28*	-3	-4	1	-3
Cc1cc(NC(=O)C2CC(=O)N(c3ccccc3)C2)no1 (centres undefined)	-5	-2	-2	-1	2	-10
